Experimental data published in PubChem BioAssay (Tox21).
Values joined by “and” are separate entries in the source; they are usually repeats but may differ in a detail not shown here. Equal values may be shown once. Records with an inconclusive call do not appear. A call without a number means that no potency is given here. Active and inactive are the calls of the source. The call rests on the fitted dose curve; in most records, active means well fitted cell-killing curve with a large enough effect in the repeat runs; inconclusive means weak or mixed curves, or effect the other way; inactive means flat fitted curve, though single readings scatter.

assay: Nuclear factor erythroid 2-related factor 2/antioxidant responsive element (Nrf2/ARE) small molecule agonists: qHTS cell viability counter screen in human keratinocytes (AID 1919968); details: KeratinoSens HaCaT ARE cells viability, CellTiter-Fluor, 24 h; series mostly up to 92.4 µM; further: nearly all actives have a fitted effect of over 55% in size
Excerpt: U.S. Tox21 Program National Center for Advancing Translational Sciences [NCATS] Division of Preclinical Innovation [DPI] U.S. Environmental Protection Agency [EPA] National Institutes of Environmental Health Sciences [NIEHS] National Toxicology Program [NTP] U.S. Food and Drug Administration [FDA] Tox21 Assay Overview: Oxidative stress has been implicated in the pathogenesis of a variety of diseases ranging from cancer to neurodegeneration. The antioxidant response element (ARE) signaling pathway plays an important role in the amelioration of oxidative stress. The KeratinoSens (Givaudan, Switzerland) is an in vitro test method which quantifies luciferase induction as a measure of activation of Keap1-Nrf2-antioxidationt/electrophile response element (ARE) dependant pathway in HaCaT human keratinocytes stably transfected with a selectable plasmid. The KeratinoSens assay is a cell-based assay with a reporter cell line to detect potential skin sensitizers by their ability to induce the Nrf2/ARE-response. The activation of the report gene under culture conditions can be detected by ONE-Glo Luciferase Assay System (Promega, Madison, WI). This cell line has been used to screen the Tox21 10K compound library to identify agonists that induce oxidative stress. The cytotoxicity of the Tox21 compound library against the KS-ARE cell line was tested in parallel by measuring the cell viability using CellTiter- Fluor assay system (Promega, Madison, WI) in the same wells.
Tox21 Assay Protocol Summary: HaCaT derived cell line KeratinoSens were dispensed at 1,500 cells/5uL/well in 1536-well white wall/solid bottom plates using a Multidrop Combi (ThermoFisher Scientific, Waltham, MA) dispenser. After the assay plates were incubated at 37 C/5% CO2 for 5 h, 23 nL of compounds dissolved in DMSO, positive controls or DMSO only was transferred to the assay plate by a pintool workstation (Kalypsys, San Diego, CA). The plates were incubated at 37 C/5% CO2 for 23 h, followed by addition of 1uL/well of CellTiter-Fluor reagent into the assay plates using a Flying Reagent Dispenser (Aurora Discovery, San Diego, CA) for cell viability readout that measures cytotoxicity. After 1 h incubation at 37 C/5% CO2 the fluorescence intensity was measured using a ViewLux (PerkinElmer, Shelton, CT) plate reader.
Potency means the concentration at half of the fitted maximal effect.

| Compound | Potency |
| --- | --- |
| Nc1cc([N+](=O)[O-])ccc1C(=O)O | inactive |
| Nc1ccc(Cl)cc1Cl | inactive |
| CC[N+](CC)(CC(=O)Nc1c(C)cccc1C)Cc1ccccc1 | inactive |
| CC1(C)OC[C@@H]2O[C@@]3(C(=O)O)OC(C)(C)O[C@H]3[C@@H]2O1 | inactive |
| O=S(=O)(O)c1ccc2cc(O)ccc2c1 | inactive |
| CCOC(=O)NNc1nncc2ccccc12 | inactive |
| Cc1ccc(Cl)cc1 | inactive |
| O=C(O)c1ccccc1C(=O)O | inactive |
| CCCCCCCCCCCCOC(=O)c1cc(O)c(O)c(O)c1 | 30.5 µM (active) and 27.3 µM (active) |
| CC1=CC(C)(C)Nc2ccccc21 | inactive |
| CC1=CC2C3CC(C=C3C)C2C1 (stereo not given) | inactive |
| c1ccc2ccccc2c1 | inactive |
| NC(=O)/N=N/C(N)=O | inactive |
| CCOCCOCCO | inactive |
| c1ccc2cc(Nc3ccc(Nc4ccc5ccccc5c4)cc3)ccc2c1 | inactive |
| CC(=O)c1ccc(O)cc1 | inactive |
| CC(=O)CCC=C(C)C | inactive |
| CCCCCCCC=O | inactive |
| CCCCC(CC)C(=O)O (stereo not given) | inactive |
| C[N+](C)(C)CCCCCC[N+](C)(C)C | inactive |

| Compound | Potency |
| --- | --- |
| O=C(/C=C/C=C/c1ccc2c(c1)OCO2)N1CCCCC1 | inactive |
| CCCCCCCCCCCCCC(=O)OC(C)C | inactive |
| CCCCCCC(C)(C)S | inactive |
| COCC(C)N (stereo not given) | inactive |
| CC(C)(Oc1ccc(Cl)cc1)C(=O)O | inactive |
| Nc1ccn([C@H]2CC[C@@H](CO)O2)c(=O)n1 | inactive |
| CCOC(=O)C(C)(C)Oc1ccc(Cl)cc1 | inactive |
| O=C=NCCCCCCN=C=O | inactive |
| CCCCCCCCCCCCc1ccccc1 | inactive |
| COc1ccc(C(Cl)=C(c2ccc(OC)cc2)c2ccc(OC)cc2)cc1 | inactive |
| CCCCCCCCCCC=CC1CC(=O)OC1=O (stereo not given) | inactive |
| CCOCC(=O)O | inactive |
| CC(C)(CO)COC(=O)C(C)(C)CO | inactive |
| CCCCCCCCC/C=C/CC1CC(=O)OC1=O (stereo not given) | inactive |
| COc1ccc(CN(CCN(C)C)c2ccccn2)cc1 | inactive |
| CN(C)c1ccc(C(=C2C=CC(=[N+](C)C)C=C2)c2ccccc2)cc1 | 4.33 µM (active) and 6.68 µM (active) |
| C=CC(=O)NC(C)(C)CS(=O)(=O)O | inactive |
| O=C(c1cc(O)c(O)c(O)c1)c1ccc(O)c(O)c1O | inactive |
| c1ccc(OCCOc2ccccc2)cc1 | inactive |
| COC(=O)c1ccccc1 | inactive |
